Experimental findings from ChEMBL document CHEMBL4513216, “Probing the Open Global Health Chemical Diversity Library for Multistage-Active Starting Points for Next-Generation Antimalarials” (ACS Infect Dis, 2020) are described below.

Hit rate of the full screen: of about 65,000 compounds, about 2,100 (3.2%) showed an effect of 50% or more. The median lay at about -52%. The entries come from a sample that favours strong results as a whole.

The assay has as its system Plasmodium falciparum. Kind of assay: Screen against P. falciparum Asexual Blood Stage (ABS), at 5uM. As to conditions: tested at 5 uM. The format is functional, Dd2.
For the molecule `CC(=O)c1cn(CC(=O)N2CCC3(CC2)OCCO3)c2ccccc12`, the INHIBITION is on record as -61.4%.
On to `Cc1nc(CN2CCO[C@H]3[C@@H](Oc4ccccn4)CC[C@@H]32)cs1`, for which the INHIBITION is given as -47%.
As for `Cc1nc(N2C[C@H]3CC[C@@H](C2)N3)nc2cc(S(C)(=O)=O)ccc12`, the INHIBITION was -46.7%.
With `CC(=O)NC(C)C(=O)NCc1ccc(N2CCNC(=O)C2)cc1` (stereo unspecified) the figure was -4.19%.
Under `Cc1cc(CC(C)NC2CCN(CC(C)C)CC2)[nH]n1` (stereo unspecified) stands -57.2%.
With `COC[C@]12COC[C@H]1CN(Cc1ccc3ccccc3n1)C2`, the INHIBITION was determined as -29.2%.
Under `CC(C)N1[C@H](CN2CCCC2)C[C@@H]2CN(Cc3ccoc3)CC[C@@H]21` stands 76.2%; under `CS(=O)(=O)NC[C@H]1OC[C@@H]2CN(Cc3cccnc3)CC[C@@H]21`, -58.6%.
With `CC(Cn1cccn1)NCCS(=O)(=O)c1ccccc1` (stereo unspecified) the figure was -87.3%; with `Cn1ncc2c(N3CCCN4CCC[C@H]4C3)nc(C(C)(C)C)nc21`, -68.8%; with `Cc1nnc(N2CCCC3(CN(Cc4ccncc4)CCO3)C2)o1` (stereo unspecified), -78.8%.
Under `O=C(c1ccc[nH]1)N1CCCC2(CCCN2Cc2cccnc2)C1` (stereo unspecified) stands -53.7%; under `CN(Cc1cccnc1)[C@@H]1CN(CC2CC2)[C@@H]2CCCO[C@H]12`, -1.12%; under `N#Cc1cccc(CN2CCn3cc(Cn4cccn4)nc3C2)c1`, 78.6%.
Take `CC[C@H]1CN2CC[C@H]1C[C@@H]2CNC(=O)Nc1cccc(C#N)c1`: the INHIBITION is -82.6%.
Under `CN(C)[C@H]1CCCCN(C(=O)c2cccc(-c3cccc(F)c3)c2)C1` stands 73.3%; under `CCc1ccc(CN(CCN(C)C)Cc2ccc(C)s2)nc1`, 91.9%; under `CN(C(=O)c1ccon1)[C@@H]1CCC[C@@H](Oc2ccccc2)[C@@H]1O`, 79.8%.
Under `CC(C)c1nccc([C@@H]2C[C@@H]3CCN(Cc4ccco4)C[C@H]3O2)n1` stands -12.5%.
On to `CNCC[C@H]1CC(C)(C)Oc2ccc(OC)cc21`, for which the INHIBITION is 73.8%.
Under `C[C@@H]1CN(C2CCOC2)C[C@]12CCN(Cc1cccnc1)C2=O` (stereo partly specified) stands -45.9%.
Under `COc1cnc(N2CC(N3CCOCC3)C2)nc1-c1ccnn1C` stands 75.3%; under `Cc1ccc2c(CC(=O)N(C)CCN(C)C)c(C)[nH]c2c1C`, -86.5%; under `c1cncc(N2CCOCC3(CCCN(Cc4cccs4)C3)C2)c1` (stereo unspecified), 55.5%.
Under `CC(C)N(CCNC(=O)c1[nH]nc2ccc(I)cc12)C(C)C` stands 86.9%; under `Cc1cccc(CNC(CN2CCN(C)CC2)c2ccccc2)c1` (stereo unspecified), 83.5%.
For `c1ccc(OCC2C[C@@H]3[C@@H](C2)OCCN3CC2CCOCC2)nc1` (stereo partly specified), the INHIBITION is on record as -60.7%.
With `O=C(O)[C@@H]1CN(CC(=O)N2CCCCC2)C[C@H]1c1ccc(F)cc1` the figure was -140%; with `CCN1CCCN(S(=O)(=O)c2cc3ccccc3o2)CC1`, 84.3%; with `CC(C)c1ccccc1OCCNC(=O)N1CCC2(CC1)OCCO2`, -63.2%.
Under `COc1ccc(NC(=O)Cn2nc(C)c(C(C)=O)c2C)cc1` stands 89.7%.
Under `CC(C)N1CCO[C@H]2CN(C(=O)Cc3cccs3)C[C@H]21` stands -102%.
Regarding `CC(C)N1CCN(C)C2(CCN(C(=O)c3ccnnc3)CC2)C1=O`, the INHIBITION is -37.3%.
Under `O=C(NC[C@H]1C[C@@H]2CCN1C[C@@H]2CN1CCCCC1)Nc1ccccc1` stands -34.9%.
Under `CCC(CNC1CCN(C(=O)N(C)C)CC1)Oc1ccccc1C` (stereo unspecified) stands 73.2%; under `N#Cc1ccc(NC2CCN(c3ncccn3)CC2)cc1Cl`, -47.7%; under `O=C(C1CC2(CCNCC2)CN1)N1CCN(c2cccc(Cl)c2Cl)CC1` (stereo unspecified), 79.2%.
For `Cc1ccc(N2C[C@@H]3CN(Cc4csc(C)n4)CCO[C@@H]3C2)nn1`, the INHIBITION is recorded as -106%.
With `CN1CC=C(c2noc(CCC(=O)N3CCc4ccccc4C3)n2)CC1` the figure was -27.1%; with `NC(=O)CCC1CCCN(c2ccnc3cc(F)ccc23)C1` (stereo unspecified), 83.4%; with `Fc1cccnc1N1CCC2(CNCCC2(F)F)C1` (stereo unspecified), 47.8%.
As for `CCN(Cc1cccnc1)CC1CCCO1` (stereo unspecified), the INHIBITION is -162%.
`O=C(C1CC1)N1CCC2(CC1)CNCCO2`: the INHIBITION was -34.5%.
With `Cc1ccc2c(n1)N(CC1CC1)CCN(Cc1ccco1)C2` the figure was -45.2%; with `COc1cccc(CN(Cc2ccco2)Cc2[nH]cnc2C)c1`, 86.4%.
Under `O=C(CC1CCCC1)N1C[C@@H]2C[C@@H]1CN2` stands -57.9%; under `NCC(=O)N1CCCCC1c1ccc(F)cc1` (stereo unspecified), 85.3%.
Under `Cc1cccc(CO[C@@H]2CC[C@H]3[C@H]2OCCN3Cc2nccs2)n1` stands -43.3%; under `CCc1ccc(C2c3nc[nH]c3CCN2Cc2nccn2CC)nc1` (stereo unspecified), 90.1%.
As to `CC(C)[C@@H]1CN(C(=O)C2(c3ccccc3)CCN(C)CC2)C[C@H]1C(=O)O`, the INHIBITION was -65.7%.
With `CC1CCC2(CC1)NC(=O)c1cc(Br)ccc1-n1nnnc12` (stereo unspecified) the figure was -65.8%.
